Screen size: about 310,000 compounds; about 18,000 (5.8%) were called active. A call without a number means that no potency is given here. Inconclusive results (about 22%) are left out. Calls follow the shape of the dose curve; as a rule, active = well fitted inhibition curve with a large enough effect; inconclusive = small, poorly fitted or top-dose-only effect, or another doubt; inactive = no such curve, though single readings can be large or run the other way. The full list was thinned out, with actives kept by preference.
Experiment: Primary qHTS for delayed death inhibitors of the malarial parasite plastid, 48 hour incubation
Settings: P. falciparum luciferase growth in erythrocytes; series mostly up to 28.7 µM
Outline: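 Read-out is firefly luciferase luminescence from an integrated reporter in P. falciparum, so falling signal marks reduced parasite growth. Infected erythrocytes were at 2% hematocrit and 0.1% parasitemia (final) in Albumax-supplemented RPMI 1640.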
Potency is read from the fitted curve at half-maximal effect.

SMILES	Potency	activity change, negative = inhibition
Cn1ccc(=Nc2ccc(NC(=O)c3ccc(N=c4ccn(C)c5ccc([N+](=O)[O-])cc45)cc3)cc2)cc1	0.233 µM (active)	
COc1ccc(NC(=O)COC(=O)Cn2c(C)nc3ccccc32)cc1OC	inactive	
CN(C)CCn1c2c(c(SCC(=O)Nc3ccccc3C(F)(F)F)nc1=O)CCCC2	inactive	
O=C(NC(=S)N1CCCCC1c1cccnc1)c1ccccc1 (stereo unspecified)	inactive	
CCOc1ccc(C(=O)NC(=S)Nc2ccc(N3CCOCC3)c(Cl)c2)cc1[N+](=O)[O-]	inactive	
COc1ccc(C(=O)C2CCCN(Cc3ccc4nonc4c3)C2)c(C)c1 (stereo unspecified)	inactive	
C/C(CC(=O)Nc1ccc(N(C)C)cc1)=N\NC(=O)c1ccccc1F	inactive	
c1ccc2sc(N3CCNCC3)nc2c1	inactive	
Cc1ccc(-c2cc(C(=O)Nc3nn[nH]n3)c3ccccc3n2)c(C)c1	inactive	
COc1ccc(OC)c(C(=O)c2ccc(Cl)cc2)c1	inactive	
O=C(CCCC(=O)N1CCN(c2cccc(Cl)c2)CC1)c1ccccc1	inactive	
Cc1cnc(NC(=O)c2ccc(Cl)nc2)s1	inactive	
CC(C)C[C@H](NC(=O)C1CC(=O)N(c2ccc3c(c2)OCCO3)C1)C(=O)NC1CCCC1 (stereo partly specified)	inactive	
COc1cc(/C=N/NC(=O)c2ccoc2C)ccc1OCCN1CCCCC1	inactive	
CCN(C(=O)CSc1ncnc2c1cnn2-c1ccccc1)C1CCS(=O)(=O)C1 (stereo unspecified)	inactive	
COc1cccc(-n2cc(C(=O)O)c3ccccc3c2=O)c1	inactive	
Cc1ccc([N+](=O)[O-])cc1S(=O)(=O)N1CCCN(C)CC1	inactive	
O=C(NCc1ccccc1CN1CCCC1)c1cccc(S(=O)(=O)Nc2ccc(F)cc2)c1	13.1 µM (active)	
O=C(O)c1ccc(NC(=O)c2cn(-c3ccccc3)nc2-c2ccc(Cl)cc2)cc1	inactive	
O=C(c1ccccc1-c1ccccc1)N1CCOCC1	inactive	
C=CCSc1ccc(S(=O)(=O)N2CCN(C)CC2)cn1	inactive	
COc1cccc(-c2nc(CS(=O)CC(=O)NCc3ccc(F)cc3)c(C)o2)c1 (stereo unspecified)	inactive	
CCCCNC(=O)Cn1nc(C)c(S(=O)(=O)N2CCOCC2)c1C	inactive	
O=C(O)c1cc2c(cc1NC(=O)c1c(F)cccc1Cl)OCCCO2	inactive	
CN(C)c1ccc(/C=N/N(Cc2ccccc2)c2ccccc2)cc1	inactive	
CC(C)c1ccccc1OCC(O)CN(CC(O)COc1cccc2ccccc12)C(C)C (stereo unspecified)	1.65 µM (active)	

SMILES	Potency	activity change, negative = inhibition
Cc1nc(C)c(C(=O)N(c2ccc(C)c(C)c2)C(C(=O)NCc2ccco2)c2ccccc2)s1 (stereo unspecified)	11.7 µM (active)	
CC(C)CNC(=O)c1cc(-c2ccc(Br)cc2)on1	inactive	
c1ccc2cc3c(NCCN4CCOCC4)ccnc3cc2c1	0.147 µM (active)	
CCn1c(SCC(=O)NC2CC2)nnc1-c1ccccn1	inactive	
CC1(C)O[C@@H]2[C@H](O1)[C@@H](COS(=O)(=O)O)O[C@H]2n1cnc2c(=O)[nH]cnc21	inactive	
COc1ccc(Nc2nc(NCc3ccco3)nc(N/N=C/c3ccccc3Cl)n2)cc1	10.4 µM (active)	
COc1ccc(S(=O)(=O)N2CCN(C(=O)N(C)C)C2C)cc1 (stereo unspecified)	inactive	
CC(=O)N(Cc1cc(=O)[nH]c2ccccc12)c1ccc(C)cc1C	inactive	
O=S1(=O)CCO[C@H]2Cc3ccccc3[C@H]2N1Cc1ccccc1	inactive	
COC(=O)c1[nH]c2ccc(Br)cc2c1NC(=O)Oc1ccccc1	inactive	
COc1ccccc1-n1nnnc1SCC(=O)NC(=O)Cc1ccccc1	inactive	
Clc1ccc(C[n+]2cc(-c3ccccc3)n3c2CCC3)cc1	1.04 µM (active)	
O=[N+]([O-])c1ccc(N2CCN(CC(O)COc3ccccc3)CC2)cc1 (stereo unspecified)	inactive	
c1ccc2c(CSCc3nc4ccccc4[nH]3)cccc2c1	inactive	
CCCC(C)NC(=O)C1CCN(C(=O)C2CC(=O)N(c3ccc(C)cc3)C2)CC1 (stereo unspecified)	inactive	
Cc1cccc(NC(=O)c2sc3nc4c(c(-c5ccco5)c3c2N)CCC4)c1	2.08 µM (active)	
Cc1cc(Nc2ccc(Cl)cc2)nc(N2CCOCC2)n1	inactive	
O=C(Nc1cc2c3c(c1)CC(=O)N3CCC2)c1ccccc1F	inactive	
CC(=O)Oc1ccc(-c2nc3c(C)cccc3c(=O)o2)cc1	inactive	
Cn1c(Nc2ccccc2)cc(=O)n(C)c1=O	inactive	
COc1ccc(NC(=O)CCC(=O)Nc2cc(OC)c(NC(=O)c3ccco3)cc2OC)c(OC)c1	inactive	
CC1CCc2sc(C(=O)NCC(c3ccco3)N3CCCCC3)cc2C1 (stereo unspecified)	7.38 µM (active)	
COc1ccc(CN(C)C(=O)Cc2ccsc2)c(OC)c1OC	13.1 µM (active)	
COc1cccc(/C=N/Nc2ccc(Cl)nn2)c1	inactive	
CNC(=O)C1CC(=O)N(c2ccc(OCC(=O)Nc3ccccc3C)cc2)C1 (stereo unspecified)	inactive	
C=CCN1C(=NC(=O)COc2ccccc2)SC2CS(=O)(=O)CC21 (stereo unspecified)	inactive	

SMILES	Potency	activity change, negative = inhibition
Cc1ccc(CNS(=O)(=O)c2ccc3c(c2)N(C)CCO3)cc1	inactive	
COc1ccc(-c2cnc(SCCNC(=O)c3ccc4c(c3)OCO4)[nH]2)cc1	inactive	
Oc1c(Cl)cc(Cl)c(Cl)c1Cc1c(O)c(Cl)cc(Cl)c1Cl	11.7 µM (active)	
COc1ccc(-c2cc(C(=O)N3CCN(Cc4ccc5c(c4)OCO5)CC3)on2)cc1OC	inactive	
CS(=O)(=O)c1sc2nc(-c3ccccc3)cc(-c3ccccc3)c2c1N	4.65 µM (active)	
CCCn1c(=O)c(C(=O)Nc2cc(C)ccn2)c(O)c2ccccc21	inactive	
CC(=O)C1=C(C)NC(C)=C(C(C)=O)C1c1cn(-c2ccccc2)nc1-c1cccs1	14.7 µM (active)	
CN(C)CCSc1nc(N)c2c3c(sc2n1)COC(C)(C)C3	inactive	
O=C(NCCc1ccccn1)c1nc(Cn2cc([N+](=O)[O-])cn2)no1	inactive	
CC(=C1C(=O)c2ccccc2C1=O)N1CCN(c2ccccn2)CC1	inactive	
O=C(CN1CCc2cc3c(cc2C1)OCCCO3)Nc1ccccc1	inactive	
CCc1cccc(NC(=O)COC(=O)C2CCN(c3ccc(C(F)(F)F)cn3)CC2)c1	inactive	
Cc1nn2c(c1-c1ccccc1)N=C(c1ccco1)CC2c1ccccc1 (stereo unspecified)	14.7 µM (active)	
Clc1ccc2c(c1)C1=C(C(c3ccncc3)O2)C(c2ccc(Br)cc2)n2ncnc2N1 (stereo unspecified)	13.1 µM (active)	
O=C(CSc1nc(C2CC2)nc2ccccc12)Nc1cccc(O)c1	inactive	
COc1ccc(-c2cc(=O)oc3cc(OCC(=O)N[C@@H](Cc4c[nH]c5ccccc45)C(=O)O)ccc23)cc1	inactive	
CNc1nc(-c2ccccc2)cc(-c2ccccc2)n1	inactive	
CC(C)(C)NC(=O)C(c1ccncc1)N(C(=O)CNC(=O)c1ccco1)c1ccc2c(c1)OCO2 (stereo unspecified)	inactive	
COC(=O)c1sc(N2CCN(Cc3ccccc3)CC2)nc1N		-6.08% [at 0.00184 µM] (inactive)
O=C1CC(c2ccccc2)C(=O)N1c1cccc(O)c1 (stereo unspecified)	inactive	
Cc1c(Cl)cccc1NC(=S)NCc1ccc2c(c1)OCO2	inactive	
O=C(CN1CCOCC1)Nc1ccccc1	inactive	
COc1cc(C(=O)NCC(=O)N2CC=C(c3ccccc3)CC2)cc(OC)c1OC	inactive	
COc1cc(/C=N\NC(=O)CNC(=O)c2cccc([N+](=O)[O-])c2)ccc1O	inactive	
CCOCCCNC(=O)c1cc2c(=O)n3ccccc3nc2s1	inactive	
CCC(c1nnnn1C1CCCC1)N(Cc1cccs1)Cc1cc2cccc(C)c2[nH]c1=O (stereo unspecified)	10.4 µM (active)	

SMILES	Potency	activity change, negative = inhibition
CO[C@H]1[C@@H]2C=CO[C@@H](O[C@H]3O[C@@H](CO)[C@H](O)[C@@H](O)[C@@H]3O)[C@@H]2[C@@]2(CO)O[C@@H]12	inactive	
CN(Cc1c(F)cccc1Cl)C(=O)CNC(=O)c1ccc2c(c1)OCO2	inactive	
COc1ccc2c3c(c(=O)oc2c1)C1O[C@](CCCCN2C(=O)c4ccccc4C2=O)(Cc2c1ccc1ccccc21)O3		44.1% [at 5.75 µM] (inactive)
CN1C(C(=O)NCC2CC2)CC2Cn3c(nc4ccccc43)C21 (stereo unspecified)	inactive	
CC1CCN(C(=O)COC(=O)c2cc(=O)[nH]c3ccccc23)CC1	inactive	
COc1ccccc1NC(=O)COC(=O)c1ccccc1SCC(=O)N1CCCC1	inactive	
CC(C)c1ccc(O)c(CN2CCN(c3ccccc3)CC2)c1	3.29 µM (active)	
CNC(=O)c1ccc(NC(=O)c2cccc(C(F)(F)F)c2)cc1	inactive	
Cc1nn(-c2ccccc2)c2c1C(c1ccc(F)cc1)C(C#N)=C(N)O2 (stereo unspecified)	inactive	
O=C(NCCN1CCOCC1)/C(=C/c1ccc(F)cc1)NC(=O)c1ccccc1	inactive	
COc1ccc(C(=O)c2c(C)c(CCC#N)n3ccccc23)c(OC)c1	inactive	
Cc1ccc(S(=O)(=O)N2CCC(N3CCCCCC3)CC2)cc1	inactive	
CCn1c(=O)c(=O)[nH]c2c(=O)oc3ccc(S(=O)(=O)Nc4ccc(OC)cc4)cc3c21	inactive	
CCN(Cc1ccccc1)S(=O)(=O)c1cc2c3c(c1)CCN3C(=O)CC2	inactive	
CC(C)c1nnc(NC(=O)CCC(=O)N2CCN(c3cccc(Cl)c3)CC2)s1	inactive	
O=C(Nc1cccc(Cl)c1Cl)c1ccccc1NC(=O)C1CC=CCC1C(=O)O (stereo unspecified)	inactive	
Cc1nc2ccccn2c(=O)c1NC(=O)c1cccs1	inactive	
CCCCn1c(-c2cccc(C)c2)nc2cc3[nH]c(=O)c(C(C)C)nc3cc21	9.28 µM (active)	
O=S(=O)(c1cccc(-c2nnc3n2CCCCC3)c1)N1CCOCC1	inactive	
CCCn1nc(NS(=O)(=O)c2ccccc2)c2cc3cc(C)ccc3nc21	inactive	
Cc1ccc(C2Nc3ccccc3C(=O)N2CCN2CCNC2=O)cc1 (stereo unspecified)	inactive	
Cc1ccc(S(=O)(=O)Nc2ccc3ncccc3c2)cc1	inactive	
O=C(c1ccccc1)c1ccc(OCC(O)CN2CCCC2)cc1 (stereo unspecified)	inactive	

Reference: PubChem BioAssay AID504832 (National Center for Advancing Translational Sciences (NCATS), 2011)
